Results reported in PubChem BioAssay (NCI).
About 83,000 compounds went through this panel and 20% of them were active in at least one assay; those are over-represented in the sample as a whole.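 Negative percent growth values reflect cell death: -40 means 40% of the cells present at the start died, and -100 means all died.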 Unmarked numbers belong to inactive results. Activity calls are given as the source filed them. How the source made its calls: active means growth percent below 10; inactive means the rest.

Assays:
Test in all cases: NCI-60 one-dose screen, 48 h (100 = growth as untreated, 0 = no growth, -100 = all killed)
Settings in all cases: 10 µM unless noted
[1] = system: NCI-H23 lung
[2] = system: NCI-H226 lung
[3] = system: NCI-H322M lung
[4] = system: HOP-62 NSCLC
[5] = system: NCI-H460 lung
[6] = system: NCI-H522 lung
[7] = system: A549/ATCC NSCLC
[8] = system: 786-0 renal
[9] = system: COLO 205 colon
[10] = system: DU-145 prostate
[11] = system: K-562 leukemia
[12] = system: MALME-3M melanoma
[13] = system: MDA-MB-231 breast
[14] = system: RXF 393 renal
[15] = system: SF-268 CNS
[16] = system: SF-295 CNS
[17] = system: SF-539 CNS
[18] = system: UACC-257 melanoma
[19] = system: M14 melanoma
[20] = system: HOP-92 NSCLC

COc1cc2nc(-c3ccc(C(F)(F)F)cc3)cc(OCCCN3CCCCC3)c2cc1OC
growth [1]: 57.9% | growth [2]: -11.8% (active) | growth [3]: 62.3% | growth [4]: 57.6% | growth [5]: 17.7% | growth [6]: 33.6% | growth [7]: 44.4% | growth [8]: 48.4% | growth [9]: 11.6% | growth [10]: 45.3% | growth [11]: 12.8% | growth [12]: 39.9% | growth [13]: 27.7% | growth [14]: 26.9% | growth [15]: 50.6% | growth [16]: -46.8% (active) | growth [17]: 46.1% | growth [18]: 10.1% | growth [19]: -19.2% (active)

CCc1c(Nc2ccc(C)cc2)[nH]c(N)nc1=S
growth [1]: 97% | growth [2]: 95.3% | growth [3]: 106% | growth [4]: 98.1% | growth [5]: 106% | growth [6]: 96.9% | growth [7]: 101% | growth [8]: 104% | growth [10]: 104% | growth [11]: 115% | growth [12]: 103% | growth [13]: 98.8% | growth [14]: 113% | growth [15]: 103% | growth [16]: 96.2% | growth [17]: 103% | growth [18]: 104% | growth [19]: 98.7%

COc1cc(Nc2cc(O)c3c(=O)cc(-c4ccccc4)oc3c2)cc(OC)c1
growth [1]: 35.9% | growth [2]: 67.7% | growth [3]: 44.1% | growth [4]: 35.5% | growth [5]: 7.62% (active) | growth [6]: -35.3% (active) | growth [7]: 25.9% | growth [8]: 45.4% | growth [9]: 48.4% | growth [10]: 20% | growth [11]: 13.1% | growth [12]: 73.6% | growth [13]: 15.9% | growth [15]: 48.2% | growth [16]: 33.5% | growth [17]: -35.2% (active) | growth [18]: 77.9% | growth [19]: 28.4%

COc1ccc(-c2nc(SCCC(C)C)nc(N/N=C(/C)c3ccc(C)cc3)c2C#N)cc1
growth [1]: 84.5% | growth [2]: 91.7% | growth [3]: 87.4% | growth [4]: 93.9% | growth [5]: 99.7% | growth [7]: 99.3% | growth [8]: 102% | growth [9]: 109% | growth [10]: 104% | growth [11]: 94.6% | growth [12]: 103% | growth [13]: 71% | growth [15]: 93.2% | growth [16]: 97.7% | growth [17]: 86.9% | growth [18]: 98% | growth [19]: 90.4%

O=S(=O)(NCCNc1nccc(-c2c(-c3cccc(F)c3)nc3occn23)n1)c1cccc2ccccc12
growth [1]: 75.8% | growth [2]: 53.6% | growth [3]: 74.8% | growth [4]: 71% | growth [5]: 58.2% | growth [6]: 46.2% | growth [7]: 44.1% | growth [8]: 48% | growth [9]: 40.7% | growth [10]: 53.3% | growth [11]: 19% | growth [12]: 56.1% | growth [13]: 58.5% | growth [15]: 38.6% | growth [16]: 58.6% | growth [17]: 96.7% | growth [18]: 77.4% | growth [19]: 54.8%

COc1cc(C(=O)/C=C/c2c(C)n([O-])c3ccc(Cl)cc3[n+]2=O)cc(OC)c1OC
growth [1]: 72% | growth [2]: 93.2% | growth [4]: 82% | growth [5]: 83% | growth [20]: -31.2% (active) | growth [6]: -77.3% (active) | growth [7]: 81.5% | growth [8]: 61.7% | growth [9]: 36.4% | growth [10]: 36.3% | growth [11]: 1.97% (active) | growth [12]: 95.4% | growth [13]: 81% | growth [14]: 43.2% | growth [15]: 65.5% | growth [16]: 95% | growth [17]: 73.7% | growth [18]: 81.2% | growth [19]: 80.9%

CCNNC(=O)[C@@H]1[C@H](c2cc(OC)c(OC)c(OC)c2)c2cc3c(cc2[C@H](O)[C@H]1CO)OCO3
growth [1]: 24% | growth [2]: -21.5% (active) | growth [4]: 36.3% | growth [5]: 1.59% (active) | growth [20]: 9.16% (active) | growth [6]: -18.7% (active) | growth [7]: 9.99% (active) | growth [8]: 0.908% (active) | growth [9]: -63.6% (active) | growth [10]: -24% (active) | growth [11]: 13.7% | growth [12]: 56.3% | growth [13]: 39.6% | growth [14]: 15.3% | growth [15]: 31.1% | growth [16]: 9.93% (active) | growth [17]: -10.9% (active) | growth [18]: 53% | growth [19]: -19.5% (active)

O=C(/C=C\c1ccc(OCCCCCC[P+](c2ccccc2)(c2ccccc2)c2ccccc2)cc1)c1ccc2c(c1)OCCO2
growth [1]: 3.95% (active) | growth [2]: -0.25% (active) | growth [3]: 22.3% | growth [4]: -21.8% (active) | growth [5]: -12.4% (active) | growth [6]: -6.94% (active) | growth [7]: 12.1% | growth [8]: 5.76% (active) | growth [9]: -58.6% (active) | growth [10]: 6.93% (active) | growth [11]: 2.43% (active) | growth [12]: -15.3% (active) | growth [13]: 2.28% (active) | growth [15]: -4.06% (active) | growth [16]: -17.4% (active) | growth [17]: 3.93% (active) | growth [18]: -5.23% (active) | growth [19]: -3.09% (active)

Cc1c2c(cc[n+]1Cc1ccccc1)c1ccc(OCc3ccccc3)cc1n2Cc1ccccc1
growth [1]: -12.2% (active) | growth [2]: -12% (active) | growth [3]: -26.9% (active) | growth [4]: -70.9% (active) | growth [5]: -87.5% (active) | growth [6]: -47.1% (active) | growth [7]: 4.01% (active) | growth [8]: -87.4% (active) | growth [9]: -82.3% (active) | growth [10]: -33.6% (active) | growth [11]: -25% (active) | growth [12]: -73.6% (active) | growth [13]: -85.1% (active) | growth [15]: -90.4% (active) | growth [16]: -69.2% (active) | growth [17]: -5.52% (active) | growth [18]: -0.651% (active) | growth [19]: -87.9% (active)

C=C(C)[C@@H]1CC[C@]2(CO)CC[C@]3(C)[C@H](CC[C@@H]4[C@@]5(C)CCCNC(C)(C)[C@@H]5CC[C@]43C)[C@@H]12
growth [1]: 62.6% | growth [2]: 84.4% | growth [3]: 69.8% | growth [4]: 79% | growth [5]: -54.4% (active) | growth [7]: 44.9% | growth [8]: 30.2% | growth [9]: -63.5% (active) | growth [10]: 49.5% | growth [11]: -26.6% (active) | growth [12]: -65.4% (active) | growth [13]: 46.8% | growth [14]: 48.4% | growth [15]: 61.2% | growth [16]: 40.4% | growth [17]: 34.3% | growth [18]: -8.72% (active) | growth [19]: -49.8% (active)

O=C(O)C(/C=C/c1ccco1)=N\Nc1nc(-c2ccc(Cl)cc2)cs1
growth [1]: 57.7% | growth [2]: 84% | growth [3]: 68.5% | growth [4]: 46.4% | growth [5]: 37.6% | growth [6]: 39.4% | growth [7]: 51.4% | growth [8]: 51.8% | growth [9]: 94.6% | growth [10]: 70.1% | growth [11]: 65.7% | growth [12]: 79% | growth [13]: 84.8% | growth [15]: 50.9% | growth [16]: 27.8% | growth [17]: 43.4% | growth [18]: 72.2% | growth [19]: 43.7%

Cc1nn(-c2ccccc2)c(N2CCOCC2)c1/C=N/N=c1\sc2ccccc2n1C
growth [1]: 79% | growth [2]: 73.8% | growth [3]: 92.6% | growth [4]: 99.4% | growth [5]: 39.6% | growth [6]: 81.5% | growth [7]: 87.7% | growth [8]: 96.7% | growth [10]: 100% | growth [11]: 41.7% | growth [12]: 99.4% | growth [13]: 52.3% | growth [14]: 88.6% | growth [15]: 85% | growth [16]: 89.3% | growth [17]: 84.7% | growth [18]: 87.8% | growth [19]: 87.5%

COc1cc(/C=N/NC(=O)c2ccccc2Nc2cccc(C(F)(F)F)c2)ccc1O
growth [1]: 91.5% | growth [2]: 88.3% | growth [3]: 103% | growth [4]: 93.4% | growth [5]: 100% | growth [6]: 81.9% | growth [7]: 100% | growth [8]: 75.7% | growth [9]: 106% | growth [10]: 89.7% | growth [11]: 77.9% | growth [12]: 106% | growth [13]: 71.6% | growth [15]: 81.5% | growth [16]: 93.5% | growth [17]: 105% | growth [18]: 23.8% | growth [19]: 73.9%

Cc1cc(NC(=O)c2cnc(N3CCN(CCOCCOCCOCCOCCC(=O)N[C@H](C(=O)N4C[C@H](O)C[C@H]4C(=O)N[C@@H](C)c4ccc(-c5scnc5C)cc4)C(C)(C)C)CC3)cn2)c2ncccc2c1
growth [1]: 4.34% (active) | growth [2]: 1.46% (active) | growth [4]: 4.92% (active) | growth [5]: 7.54% (active) | growth [20]: 4.9% (active) | growth [7]: 66.7% | growth [8]: 29.9% | growth [9]: 47.1% | growth [10]: 35% | growth [11]: 6.65% (active) | growth [12]: -31.7% (active) | growth [13]: -61.6% (active) | growth [15]: 8.05% (active) | growth [16]: -14.9% (active) | growth [17]: -75.5% (active) | growth [18]: -5.78% (active) | growth [19]: -33.7% (active)

Clc1nc(Cl)c2ncn(CCOCCn3cnc4c(Cl)nc(Cl)nc43)c2n1
growth [1]: -78.5% (active) | growth [2]: -74.2% (active) | growth [4]: -71.8% (active) | growth [5]: -62.8% (active) | growth [20]: -93.2% (active) | growth [6]: -85.4% (active) | growth [7]: -76.2% (active) | growth [8]: -92.9% (active) | growth [9]: -65.2% (active) | growth [10]: -99.1% (active) | growth [11]: -62.9% (active) | growth [12]: -73.2% (active) | growth [13]: -89.9% (active) | growth [15]: -83.3% (active) | growth [16]: -91.9% (active) | growth [17]: -89.9% (active) | growth [18]: -89.7% (active) | growth [19]: -84.9% (active)

CC(C)CCSc1nc(NNC(N)=O)c(C#N)c(-c2ccccc2)n1
growth [1]: 91.3% | growth [2]: 96.6% | growth [4]: 105% | growth [5]: 112% | growth [20]: 86.1% | growth [6]: 97.4% | growth [7]: 106% | growth [8]: 75.2% | growth [9]: 121% | growth [10]: 117% | growth [11]: 99.2% | growth [12]: 99.7% | growth [13]: 99.6% | growth [15]: 101% | growth [16]: 96.9% | growth [17]: 94.8% | growth [18]: 102% | growth [19]: 71.7%

CCOc1ccc(/C=N/Nc2cc(C)nc3ccc(Cl)cc23)cc1
growth [1]: 78.9% | growth [2]: 79.5% | growth [4]: 94.4% | growth [5]: 3.37% (active) | growth [20]: 50.5% | growth [7]: 59.9% | growth [8]: 33.2% | growth [9]: 21% | growth [10]: 44.4% | growth [11]: -38.7% (active) | growth [12]: -38.9% (active) | growth [13]: 43% | growth [14]: 0.829% (active) | growth [15]: 75.2% | growth [16]: -64.6% (active) | growth [17]: 83.6% | growth [18]: 69.5% | growth [19]: -39.6% (active)
